Experimental data as given in PubChem BioAssay AID1159580 (chemical genetic matrix, 2015).
In all, about 5,500 compounds went through this assay and about 2,000 (36%) were called active. About 18% were inconclusive and are not listed. No stated cut-off is given here; in the data, active means normalized growth mostly below about 0.91 (no sharp cut-off); inconclusive means no clear call, values can overlap the other calls; inactive means mostly above about 0.92. The list shows a part of the results.

Experiment: chemical genetic growth profiling, strain panel (AID 1159580);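 further: tested at 20 µM; growth read once vehicle control cultures reached saturation at 30 °C; 1 = growth at the plate median or of vehicle wells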
Settings: S. cerevisiae deletion strains, growth OD

Measured: normalized growth

CC(=O)N[C@H](C(=O)O)C(C)(C)SN=O
inactive: locus YAL013W, strain DEP1, stronger effect = lower value 1.01 | locus YAL040C, strain CLN3, stronger effect = lower value 1.01 | locus YCL061C, strain MRC1 (second series), stronger effect = lower value 1.01 | locus YDR363W, strain ESC2, stronger effect = lower value 0.989 | locus YER002W, strain NOP16, stronger effect = lower value 1.01 | locus YGR078C, strain PAC10, stronger effect = lower value 1.02 | locus YGR229C, strain SMI1, stronger effect = lower value 1 | locus YMR307W, strain GAS1, stronger effect = lower value 0.987 | locus YNL128W, strain TEP1, stronger effect = lower value 0.998 | locus YNL153C, strain GIM3, stronger effect = lower value 1.02 | locus YNL175C, strain NOP13, stronger effect = lower value 1.01 | locus YNL197C, strain WHI3, stronger effect = lower value 1.01 | locus YNL224C, strain SQS1, stronger effect = lower value 1.02 | locus YNL322C, strain KRE1, stronger effect = lower value 1.01 | locus YOR083W, strain WHI5 (second series), stronger effect = lower value 1.02 | locus YPL241C, strain CIN2, stronger effect = lower value 1.01
